Shown are actives, neighbours in structure and some others; about 4.7% of the full set was active somewhere.
TRHR agonist = qHTS for Small Molecule Agonists and Allosteric Enhancers of Human TRH Receptor: Primary Screen for Agonists; Thyrotropin-releasing hormone receptor (Homo sapiens), P34981; TRHR cells, calcium flux fluo-8, FDSS agonist mode; activation, % at 2 µM; 360,000 compounds, 0.18% hits; further: 0% is about no effect
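TRHR-expressing cells, plated overnight in medium with 10% serum, were loaded with fluo-8 calcium dye at room temperature. After a 10 s baseline, library compound was pin-added and calcium release was recorded kinetically (ex 480/em 530) as agonist response.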
TRHR enhancer = qHTS for Small Molecule Agonists and Allosteric Enhancers of Human TRH Receptor: Primary Screen for Enhancers; enhancement, % at 2 µM; TRHR cells, fluo-8 calcium fluorescence, EC20 TRH enhancement; AID 493056, 2011; Thyrotropin-releasing hormone receptor (Homo sapiens), P34981; 360,000 compounds, 0.66% hits; in the data active means enhancement above about 30%; further: 0% is about no effect
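TRHR-expressing cells loaded with fluo-8 calcium dye were read kinetically (ex 480/em 530) during compound addition, then stimulated with an EC20 of TRH (10 nM final). Enhancement of the Gq-mediated intracellular calcium response was scored.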
D1 agonist = Allosteric Agonists of the Human D1 Dopamine Receptor: qHTS; activation, % at 2 µM; 360,000 compounds, 1% hits; HEK293 T-REx D1 cells, calcium flux, agonist mode; further: 0% is about no effect
Target sequence (P21728 whole entry, looked up): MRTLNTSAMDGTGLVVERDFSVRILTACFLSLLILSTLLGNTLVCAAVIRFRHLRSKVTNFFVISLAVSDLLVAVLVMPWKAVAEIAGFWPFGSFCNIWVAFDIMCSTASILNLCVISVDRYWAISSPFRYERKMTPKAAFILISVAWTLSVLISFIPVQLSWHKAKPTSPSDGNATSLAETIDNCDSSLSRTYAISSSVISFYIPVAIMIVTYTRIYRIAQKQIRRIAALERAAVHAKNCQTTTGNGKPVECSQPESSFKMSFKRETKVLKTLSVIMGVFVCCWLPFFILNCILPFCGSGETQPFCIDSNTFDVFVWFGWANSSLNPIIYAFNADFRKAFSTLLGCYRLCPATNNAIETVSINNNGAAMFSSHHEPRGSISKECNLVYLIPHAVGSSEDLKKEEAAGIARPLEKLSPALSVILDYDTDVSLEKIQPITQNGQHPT
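Agonism was scored from calcium flux recorded over 180 s (1 read/s) after pintool compound addition, following a 10-cycle baseline. Cells were inducible force-coupled HEK293 TREx D1, plated overnight at 30 C and loaded with no-wash calcium dye.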
D1 antagonist = Antagonist of Human D 1 Dopamine Receptor: qHTS | HEK293 TREx D1 cells, calcium flux, dopamine EC80; active compounds read low | activity change, negative = inhibition, % at 10 µM | 360,000 compounds, 3.2% hits; in the data active means activity change below about -30%; further: on the % scale 0 is the no-effect control and ±100 the full control effect
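Using tetracycline-induced force-coupled D1 Hek293 cells and a calcium dye, signals were followed for 180 s after compound, then for 180 s after EC80 dopamine, to detect inhibitors.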
D1 potentiator = Potentiators of Human D1 Dopamine Receptor: qHTS; D(1A) dopamine receptor (Homo sapiens), P21728; potentiation, % at 10 µM; AID 504651, 2011; HEK293 TREx D1 cells, calcium flux, dopamine EC20 potentiation; 360,000 compounds, 0.036% hits; in the data active means potentiation above about 30%; further: 0% is about no effect
* marks the source's active call; other numbers are inactive results; . = no result shown; ! = not confirmed by another sample. Unless noted, no stated cut-off is given here; in the data, active means activation above about 30%; inactive means the rest.

SMILES | TRHR agonist | TRHR enhancer | D1 agonist | D1 antagonist | D1 potentiator
OCCCNc1ncnc2c1cnn2-c1ccc(Cl)cc1 | -1.4 | 1.5 | 15.7 | -35.9* | -11.5
CCC(C(=O)Nc1ccc(C(=O)Nc2ccccc2C(=O)O)cc1)c1ccccc1 (stereo not given) | 0.1 | -3.6 | 2.0 | -64.9* | -4.8
Cc1cc2nc3c(=O)n(C)c(=O)n(C)c3nc2cc1N=CN(C)C | 18.5 | 3.1 | 46.3* | -12.2 | -0.1
Cn1nc(C(=O)Nc2cccc(C(F)(F)F)c2)c2ccccc2c1=O | -1.1 | -4.1 | 4.3 | -9.9 | -6.3
S=C1NCCc2ccc(Cl)cc2C1c1ccccc1 (stereo not given) | -0.2 | -10.9 | 4.8 | 3.1 | -6.2
OCCN1CCN(CC(O)COc2ccc(C34CC5CC(CC(C5)C3)C4)cc2)CC1 (stereo not given) | 3.6 | -2.2 | 63.0* | -41.8* | -3.0
Cc1coc2c1c(C)cc1oc(=O)c(CC(=O)NCCCN3CCCC3=O)c(C)c12 | -0.5 | -3.4 | 0.2 | -11.2 | -4.5
Cc1nn(C)cc1C(=O)Nc1ccc2c(c1)OCCO2 | -1.4 | 5.8 | 3.1 | -3.8 | .
COCC1CCCN(Cc2cn(-c3ccccc3F)nc2-c2cc(C)sc2C)C1 (stereo not given) | 0.6 | 32.0* | 1.8 | 7.9 | 1.1
CN1CCC(=NOc2ccc([N+](=O)[O-])cc2)CC1 | 2.2 | -6.2 | 10.7 | -51.9* | -9.2
CC(=O)c1ccc(N2CCN(S(=O)(=O)c3ccc4c5c3CC(=O)N5CC(C)S4)CC2)cc1 (stereo not given) | -0.2 | -6.1 | 7.1 | -57.3* | -12.9
CCCCN(C)CCN1C(=O)C2C(C(=O)Nc3ccc(C)cc3)C3C=CC2(O3)C1C(=O)NC1CCCCC1 (stereo not given) | -1.8 | 1.1 | 2.5 | -1.0 | 6.0
CCN1/C(=C/c2ccc3cc(C)cc(C)c3[n+]2CC)Sc2cc(C)ccc21 | 20.7 | 35.1* | 10.9 | -16.9 | -0.2
Cc1ccc(NS(=O)(=O)c2ccc(OCC(=O)NCC3CCCO3)cc2)cc1 (stereo not given) | 1.3 | -3.4 | 10.3 | -37.6* | -4.2
COc1cc2c(cc1OC)n(CC(=O)c1ccc(F)cc1)c(=O)n1nc(CCn3nc(C)cc3C)nc21 | -0.1 | 36.2* | -0.3 | 16.9 | -0.1
Cc1cc(C)cc(NC(=O)N2CCC(C(N)=O)(N3CCCCC3)CC2)c1 | 0.7 | 11.7 | 1.6 | -7.8 | -1.4
COc1ccccc1CCNCc1ccc(OC)c(OCc2ccccc2)c1 | 1.2 | 0.2 | 62.2* | -58.3* | -11.6
CCc1ccc(NC(=O)CSc2ccc3nc(-c4ccc(OC)cc4)cn3n2)cc1 | 0.2 | -2.9 | 4.3 | -17.6 | -1.5
CSc1ccc(CCNC(=O)c2csc3c2CCCCC3)cc1 | 0.6 | -2.4 | 11.6 | -37.9* | -1.4
CCC(C)(C)c1ccc(OCCCC[n+]2cccc(C)c2)c(C(C)(C)CC)c1 | 0.7 | 0.7 | 169.1* | -14.8 | -7.2
CCOC(=O)C1CCN(S(=O)(=O)c2cc(C(=O)OC)n(C)c2)CC1 | 0.6 | -3.0 | 2.3 | -2.4 | -4.5
COC(=O)c1ccc(/C=C/C(=O)O)cc1 | 0.3 | 3.5 | 2.6 | -4.4 | -0.9
Cc1cc(C(=O)CN2C(=O)NC(C)(c3cccc(Br)c3)C2=O)c(C)n1Cc1ccco1 (stereo not given) | 0.3 | 19.9 | 2.0 | -36.8* | 3.6
COc1ccc(Br)cc1CN1C(=O)NC2(CCCCCC2)C1=O | 2.5 | -3.2 | 30.5* | -32.7* | .
Cc1ccccc1NC(=O)Cn1c(=O)n(Cc2ccccc2)c(=O)c2sc3ccccc3c21 | 1.0 | 0.1 | -0.7 | -37.4* | 1.3
SMILES | TRHR agonist | TRHR enhancer | D1 agonist | D1 antagonist | D1 potentiator
COc1ccc(C(=O)c2cc3c(cc2[N+](=O)[O-])OCCO3)cc1 | 0.2 | -2.3 | -0.8 | -31.9* | 1.4
CCOC(=O)C1CCCN(C(=O)c2ccc3c(c2)N(Cc2ccccc2F)C(=O)c2ccccc2S3=O)C1 (stereo not given) | 0.1 | -3.2 | 2.1 | -35.7* | 0.5
COc1cccc2cc(C(=O)N3CCN(c4cc(C)ccc4C)CC3)c(=O)oc12 | -2.1 | 0.0 | 0.2 | 19.1 | -1.1
COc1cc(-c2cc(C(=O)Nc3ccc(O)cc3)c3ccccc3n2)cc(OC)c1OC | 0.0 | 0.4 | 1.9 | -4.9 | -2.6
COC(=O)c1[nH]c2ccc(Cl)cc2c1NC(=O)CN1CCc2cc(OC)c(OC)cc2C1 | 0.0 | -8.5 | 1.4 | -5.9 | -2.5
O=C(CCc1nc(-c2cccs2)no1)Nc1ccc([N+](=O)[O-])cc1 | 0.5 | -2.5 | 13.5 | -28.1 | -0.9
O=C(C1CCN(S(=O)(=O)c2cccc3nonc23)CC1)N1CCN(c2ccccc2F)CC1 | -0.9 | -5.1 | -0.6 | -36.7* | -2.5
O=C(COc1ccc(Cl)cc1)NCc1nnc(SCC(=O)NC2CCCCC2)o1 | -1.0 | 3.4 | 20.2 | -32.5* | -4.8
CCOc1cc(S(=O)(=O)Nc2ncn[nH]2)ccc1Br | 0.3 | 4.9 | 2.0 | -51.8* | -4.8
CCOC(=O)c1ccc(NC(=O)C(CC)Sc2nc3ccncc3[nH]2)cc1 (stereo not given) | -0.9 | -1.9 | 53.1* | 25.3 | -0.8
CCOc1c(Cl)cc(CNc2ccc(S(N)(=O)=O)cc2)cc1OC | -1.0 | -2.8 | 20.4 | -41.4* | -8.0
CCN(CC)c1ccc(NC(=O)c2ccc3c(c2)OCO3)c(C)c1 | -0.3 | -2.8 | 3.9 | -40.7* | -6.3
CCOC(=O)C1=C(COC(=O)c2cc(Br)c(Br)s2)NC(=O)NC1C (stereo not given) | -0.4 | -2.2 | 11.1 | -9.0 | 6.8
Cc1cc(C)n(-c2ccc(Cl)c(C(=O)Nc3ccc(OC(F)(F)F)cc3)n2)n1 | 0.4 | 2.4 | 1.3 | -36.4* | -1.2
COc1ccc(CN2CCN(C(=O)c3cccs3)CC2)c(OC)c1OC | -0.3 | 3.5 | 4.7 | -34.0* | -2.8
Cc1ccc(Cl)cc1N1CCN(CCCNC(=O)c2ccc3nc(N4CCCCC4)sc3c2)CC1 | -0.1 | 2.3 | 0.9 | -3.3 | 1.7
CCN(CC)C(=O)CSc1nc2c(sc(=S)n2-c2ccc(C)cc2C)c(=O)[nH]1 | -0.3 | 8.1 | 0.8 | -40.6* | -4.3
COc1cccc(CNC(=O)CSC2=Nc3ccccc3C3=NC(C)C(=O)N23)c1OC (stereo not given) | -1.4 | 6.2 | 0.6 | 5.8 | 0.7
COc1ccc(OC)c(NC(=O)c2cccc(N3C(=O)C4C5C=CC(C6CC56)C4C3=O)c2)c1 (stereo not given) | -0.4 | -2.3 | 2.9 | -3.2 | -2.1
CCCc1cc(=O)n2[nH]c(NCc3ccccc3Cl)nc2n1 | 0.0 | -1.2 | 2.8 | -0.2 | 1.8
O=C(CN1CCC(C(=O)c2ccc(F)cc2)CC1)Nc1ccccc1 | -0.6 | -6.5 | 6.6 | -56.0* | -10.7

Assay outcomes deposited in PubChem BioAssay by National Center for Advancing Translational Sciences (NCATS).
